Compound activity (PubChem)
Six1-Eya2 blk: qHTS Assay for Inhibitors of the Six1/Eya2 Interaction | Homeobox protein SIX1 (Homo sapiens) + Protein phosphatase EYA2 (Homo sapiens), … | AlphaScreen GST-Six1/His-Eya2 binding, biochemical; stronger effect = lower value | AID 651725, 2012 | activity change, % (concentration not given with the values) | 0.56% of 360,000 active; in the data active = activity change below about -65%; inconclusive = mostly about -30% to -63%
Target sequence (O00167 whole entry, looked up): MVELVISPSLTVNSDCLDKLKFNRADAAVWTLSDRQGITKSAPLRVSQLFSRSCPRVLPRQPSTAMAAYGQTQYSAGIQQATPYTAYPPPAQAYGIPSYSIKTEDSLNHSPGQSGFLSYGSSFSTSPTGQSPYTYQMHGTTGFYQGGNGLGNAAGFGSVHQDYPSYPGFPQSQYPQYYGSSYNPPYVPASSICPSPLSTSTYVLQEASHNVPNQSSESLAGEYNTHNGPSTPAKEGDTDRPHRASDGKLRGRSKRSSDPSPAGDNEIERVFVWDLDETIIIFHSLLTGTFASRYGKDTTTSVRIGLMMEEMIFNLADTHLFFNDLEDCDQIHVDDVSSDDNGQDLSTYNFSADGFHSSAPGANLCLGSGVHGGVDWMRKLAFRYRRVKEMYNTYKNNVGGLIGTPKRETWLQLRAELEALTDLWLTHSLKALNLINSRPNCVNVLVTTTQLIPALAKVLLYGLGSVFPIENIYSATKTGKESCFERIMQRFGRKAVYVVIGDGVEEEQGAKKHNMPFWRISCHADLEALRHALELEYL
Target sequence (Q15475 whole entry, looked up): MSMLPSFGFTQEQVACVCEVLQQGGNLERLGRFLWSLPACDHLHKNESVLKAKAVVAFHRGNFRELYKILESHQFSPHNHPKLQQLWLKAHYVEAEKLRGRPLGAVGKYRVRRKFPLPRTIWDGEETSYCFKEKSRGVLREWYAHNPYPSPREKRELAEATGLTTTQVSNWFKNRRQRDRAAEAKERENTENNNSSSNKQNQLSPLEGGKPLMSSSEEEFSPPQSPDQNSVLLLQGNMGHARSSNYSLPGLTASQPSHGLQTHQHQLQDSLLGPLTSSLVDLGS
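Homogeneous AlphaScreen proximity assay pairing GST-Six1 with His-tagged Eya2 (added as 5X mix: 250 nM and 500 nM) in 50 mM Tris pH 8.0, 300 mM NaCl, 1 mM TCEP. Glutathione donor and nickel acceptor beads; 1 h, 37 °C, dark.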
DT40 TDP1 no CPT: qHTS for Inhibitors of human tyrosyl-DNA phosphodiesterase 1 (TDP1): qHTS in cells in absence of CPT | DT40 Tdp1-/- hTDP1 cells, no CPT, ATP luminescence, 48 h | Potency, µM (highest dose often 46.2 µM), most hits filed as inhibitors | 15% of 420,000 active | AID 686978, 2013; also: nearly all actives have a fitted effect of over 55% in size
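No-CPT arm: Tdp1-/-;hTDP1 DT40 cells (400/well) plus compounds, incubated ≥48 hr at 37 °C. Readout CellTiter-Glo luminescence.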
CtBP-E1A inh: qHTS Assay for Inhibitors of the CtBP/E1A Interaction. CtBP / adenovirus E1A interaction (AlphaScreen). AlphaScreen GST-E1A/His-CtBP binding, 1536-well; stronger effect = lower value. activity change, % (no concentration beside the values). 0.49% of 340,000 active; in the data active = activity change below about -65%; inconclusive = mostly about -30% to -63%
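Homogeneous bead-based format: GST-tagged E1A captured on glutathione donor beads, His-tagged CtBP on nickel acceptor beads; compounds precede bead addition by 2 h at 37 °C.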
IL-1B inflam inh: qHTS for Inhibitors of Inflammasome Signaling: IL-1-beta AlphaLISA Primary Screen; THP-1 LPS/ATP IL-1B secretion, AlphaLISA, 16 h; stronger effect = lower value; activity change, % at 57.5 µM; 4.7% of 360,000 active; AID 743279, 2014; in the data active = activity change below about -50%; inconclusive = mostly about -30% to -49%
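Secreted IL-1B measured by AlphaLISA bead assay after 16 h compound exposure of THP-1 cells; compounds (final up to 57.5 uM) added 1 h before LPS (250 ng/mL) and ATP (1.25 mM) stimulation; lower signal means less secretion.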
TDP1 block: qHTS Assay for Inhibitors of Tyrosyl-DNA Phosphodiesterase (TDP1). 0.28% of 350,000 active. Potency, µM (titrated, usually from 130 µM), most hits filed as inhibitors. recombinant TDP1, AlphaScreen DNA substrate cleavage. Tyrosyl-DNA phosphodiesterase 1 (Homo sapiens), Q9NUW8; also: nearly all actives have a fitted effect of over 40% in size
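Steps: enzyme plus compound, 15 min RT; add biotin/phosphotyrosine-FITC oligonucleotide (15 nM final), react 5 min; add donor/acceptor beads (10 ug/ml final), 10 min; read AlphaScreen. Tdp1 at 1 nM final.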
TDP1 cell CPT: qHTS for Inhibitors of human tyrosyl-DNA phosphodiesterase 1 (TDP1): qHTS in cells in presence of CPT | chicken DT40 Tdp1-/-;hTDP1 cells + 20 nM CPT, ATP luminescence, 48 h | Potency, µM (titrated, usually from 46.2 µM), hits mostly inhibitors | 12% of 420,000 active | AID 686979, 2013; also: nearly all actives have a fitted effect of over 55% in size
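Cell growth measured by CellTiter-Glo luminescence after a minimum 48 h, 37 C compound exposure with 20 nM CPT in Tdp1-knockout DT40 cells stably expressing hTDP1, seeded 400/well; qHTS titration format.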
Of the large screens only hits and unclear results are named; the others gave an inactive call. A selection: hits, their analogues and other compounds. The true share with any hit is near 18%. Unless noted, calls follow the shape of the dose curve; as a rule, active = well fitted curve in the direction sought with a large enough effect; inconclusive = small, poorly fitted or top-dose-only effect, or another doubt; inactive = no such curve, though single readings can be large; an effect the other way counts as inactive or inconclusive.

CC1=CC(C)[C@H](/C=N/n2c(=O)[nH]c3c([nH]c4ccc(C)cc43)c2=O)C(C)C1 (stereo not given in full)	DT40 TDP1 no CPT 13µM, TDP1 cell CPT 8.2µM
COC(=O)c1ccc(N=c2sc(C(=O)OC)cc(=O)n2C)cc1	DT40 TDP1 no CPT 26µM, TDP1 cell CPT 21µM (no result: TDP1 block)
CCN(Cc1ccccc1)C(=O)c1cc(S(=O)(=O)N2CCOCC2)cn1C	none (no result: TDP1 block)
COc1ccc(-c2nc(SCC(=O)Nc3nccs3)c(-c3ccc(Cl)cc3)[nH]2)cc1	DT40 TDP1 no CPT inconclusive, TDP1 cell CPT inconclusive
O=C(CCS(=O)(=O)c1ccccc1)Nc1nc2ccc(F)cc2s1	DT40 TDP1 no CPT 13µM, TDP1 cell CPT 11.6µM
Cn1c(CNc2ccc(Cl)cc2)nc2ccccc21	DT40 TDP1 no CPT inconclusive, TDP1 cell CPT 16.4µM
CC(C)[C@H](NC(=O)C1CCN(S(=O)(=O)c2ccc(F)cc2)CC1)C(=O)N1CCCC1	none
Cc1cc(-c2nnc3n2N=C(C(C)(C)C)CS3)n[nH]1	none
Cc1cccc(/C=C2\Sc3ccc(C(=O)N4CCC(C)CC4)cc3N(C)C2=O)c1	DT40 TDP1 no CPT inconclusive, IL-1B inflam inh -54, TDP1 cell CPT inconclusive
COc1ccc(C(c2nnnn2-c2c(C)cccc2C)N2CCN(C/C=C/c3ccccc3)CC2)cc1 (stereo not given)	DT40 TDP1 no CPT inconclusive, TDP1 cell CPT inconclusive (no result: TDP1 block)
Cn1c(SCC(=O)Nc2nncs2)nnc1C1CC1	TDP1 block 8.9µM
COc1cc(/C=N/OCC(=O)NC2CCCCC2C)ccc1OCc1ccc(Cl)cc1 (stereo not given)	DT40 TDP1 no CPT 18µM, IL-1B inflam inh inconclusive, TDP1 cell CPT 18µM
Cc1onc(-c2ccccc2Cl)c1C(=O)Nc1cnn(Cc2ccccc2)c1	none
CCOc1ccc2nc(N3CCCC(C(=O)Nc4ccc(OC)cc4)C3)sc2c1 (stereo not given)	DT40 TDP1 no CPT 12µM, TDP1 cell CPT 15µM (no result: Six1-Eya2 blk, CtBP-E1A inh, IL-1B inflam inh)
CCc1ccc(NC(=O)c2ccc(OC)c([N+](=O)[O-])c2)cc1	none
CNC(=O)c1ccc(NC(=O)c2nsc3ccccc23)cc1	DT40 TDP1 no CPT inconclusive (no result: Six1-Eya2 blk, CtBP-E1A inh, IL-1B inflam inh)
O=C(C1CCN(S(=O)(=O)N2CCOCC2)CC1)N1CCN(c2ccc(F)cc2)CC1	DT40 TDP1 no CPT 10.3µM, TDP1 cell CPT 8.2µM
CN1C(=O)N(CC(=O)N2CCN(S(=O)(=O)Cc3ccccc3)CC2)C(=O)C12CCCCC2	DT40 TDP1 no CPT inconclusive, TDP1 cell CPT inconclusive
S=c1[nH]nc(-c2ccccc2)n1/N=C/C=C/c1ccco1	DT40 TDP1 no CPT inconclusive, TDP1 cell CPT inconclusive
O=C(NC1=NCCS1)c1ccc2c(c1)C(=O)N(Cc1ccco1)C2=O	DT40 TDP1 no CPT inconclusive
CC(NC(=O)Cc1c(F)cccc1Cl)C1CCCO1 (stereo not given)	none
CCC1Oc2ccccc2N(CC(=O)NCc2ccc(C)cc2)C1=O (stereo not given)	DT40 TDP1 no CPT inconclusive, TDP1 cell CPT inconclusive (no result: Six1-Eya2 blk, CtBP-E1A inh, IL-1B inflam inh)
COCON1C(=O)CN(C(C)=O)C1c1ccc(Cl)cc1Cl (stereo not given)	none
COc1ccc(C)cc1-n1c(SCC(=O)Nc2cc(C)on2)nc2sc(C)c(C)c2c1=O	DT40 TDP1 no CPT 8.2µM, TDP1 cell CPT 12µM
O=C1CC(Sc2cccs2)C(=O)N1c1ccccc1 (stereo not given)	DT40 TDP1 no CPT 3.66µM, TDP1 cell CPT 3.66µM
CC(NC(=O)c1ccc(C(=O)c2ccccc2)cc1)c1ccc(S(N)(=O)=O)cc1 (stereo not given)	DT40 TDP1 no CPT inconclusive, IL-1B inflam inh -52.3
O=C(c1cc2n(n1)C(C(F)(F)F)CC(c1ccco1)N2)N1CCN(c2ccccn2)CC1 (stereo not given)	DT40 TDP1 no CPT 26µM, TDP1 cell CPT inconclusive
COc1ccc(OC)c(CNC(=O)c2ccccc2NC(=O)c2nsc3ccccc23)c1	DT40 TDP1 no CPT inconclusive, TDP1 cell CPT inconclusive (no result: Six1-Eya2 blk, CtBP-E1A inh, IL-1B inflam inh)
O=C(c1c(F)cccc1F)N(Cc1cccs1)C1CCCC1	DT40 TDP1 no CPT 9.2µM, TDP1 cell CPT 11.6µM
